Measured values from the supplement of paper PMC8975748.
Structures can show the parent of a compound that is named as a salt. ± gives the standard deviation of the averaged measurements.

Tested on: Saccharomyces cerevisiae BY4741 SeMeCo community
Assay: mean cell size (pixel area) (pixels); higher = larger cells
Settings: 10 µM; 24 h; SM minimal medium
Outline: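 Mean cell pixel area per well was measured in a four-plasmid fluorescent community of Saccharomyces cerevisiae BY4741, where every plasmid complements one auxotrophy and carries a fluorescent marker. Cells from an overnight preculture at OD600 = 1.0 were diluted to OD600 = 0.3 and dispensed at 70 µl into 384-well plates acoustically predosed with drug to a final 10 µM in SM medium. Incubation lasted 24 h, followed by paraformaldehyde fixation, automated confocal imaging and analysis in Harmony. Reported figures are averaged over 3 replicates. Same SeMeCo high-content imaging drug screen: Selleck FDA-approved drugs at 10 µM, 24 h in SM medium, 384-well plates, 3 replicates.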

`Nc1ccncc1` [4-Aminopyridine] and `NCC(O)c1ccc(O)cc1` (racemic) [(+,-)-Octopamine HCl] are within error of each other in mean cell size: 12.2 ± 0.16 for the first, 12.3 ± 0.14 for the second.

`CCCN1C[C@H](CSC)C[C@@H]2c3cccc4[nH]cc(c34)C[C@H]21` [Pergolide Mesylate] and `CC[C@H]1CN2CC[C@]3(C(=O)Nc4ccccc43)[C@@H]2C[C@@H]1/C(=C\OC)C(=O)OC` [Rhynchophylline] are the same in mean cell size: 12.4 ± 0.25 for the first, 12.38 ± 0.1 for the second.

`COc1ccc(C=O)cc1` [p-Anisaldehyde] and `COc1ccc(C(CN(C)C)C2(O)CCCCC2)cc1` (stereo not given) [Venlafaxine] are within error of each other in mean cell size: 12.3 ± 0.27 for the first, 12.1 ± 0.091 for the second.

`CC1(C)S[C@@H]2[C@H](N)C(=O)N2[C@H]1C(=O)O` [6-Aminopenicillanic acid] and `CC(=O)OCC1=C(C(=O)O)N2C(=O)[C@@H](N)[C@H]2SC1` [7-Aminocephalosporanic acid] are within error of each other in mean cell size: 12.1 ± 0.25 for the first, 12.28 ± 0.11 for the second.

`O=C(O[C@H]1C[N+]2(CCCOc3ccccc3)CCC1CC2)C(O)(c1cccs1)c1cccs1` [Aclidinium Bromide] and `O=C(O[C@H]1C[C@H]2CC[C@@H](C1)[N+]21CCCC1)C(O)(c1ccccc1)c1ccccc1` [Trospium chloride] are within error of each other in mean cell size: 12.59 ± 0.061 for the first, 12.5 ± 0.18 for the second.

`O=c1cccc2n1C[C@@H]1CNC[C@H]2C1` [Cytisine] and `C=C[C@H]1CN2CC[C@H]1C[C@H]2[C@H](O)c1ccnc2ccccc12` [Cinchonidine] are within error of each other in mean cell size: 12.6 ± 0.21 for the first, 12.47 ± 0.048 for the second.

Going from `CN1C(=O)COc2c(C(=O)NC3CN4CCC3CC4)cc(Cl)cc21` (stereo not given) [Azasetron HCl] to `O=c1[nH]c2ccccc2n1CCCN1CCC(n2c(=O)[nH]c3cc(Cl)ccc32)CC1` [Domperidone], the mean cell size rises from 12 ± 0.075 to 12.6 ± 0.23.

`CC(C)=CCOc1c2occc2cc2ccc(=O)oc12` [Imperatorin] and `Oc1cccc2cccnc12` [8-Hydroxyquinoline] are the same in mean cell size: 12.6 ± 0.14 for the first, 12.61 ± 0.039 for the second.

`C=CN1CCCC1=O.II` [Povidone iodine] and `COC(=O)C1=CCCN(C)C1` [Arecoline HBr] are within error of each other in mean cell size: 12.5 ± 0.22 for the first, 12.4 ± 0.29 for the second.

`CN[C@@H]1[C@@H](O)[C@@H](O[C@@H]2[C@@H](O)[C@H](O[C@H]3O[C@H]([C@@H](C)O)[C@@H](O)[C@H](O)[C@H]3N)[C@@H](N)C[C@H]2N)OC[C@]1(C)O` [Geneticin (G418 Sulfate)] and `CNC1CC(N)C(O)C(OC2OC(CO)C(O)C3OC4(OC(C(N)CO)C(O)C(O)C4O)OC23)C1O` (stereo not given) [Hygromycin B] are within error of each other in mean cell size: 11.99 ± 0.045 for the first, 11.8 ± 0.24 for the second.

Compared with `C[C@H]1O[C@H](O[C@H]2[C@H](O)[C@@H](O)[C@@H](O)[C@H](O)[C@@H]2O)[C@@H](N)C[C@@H]1NC(=N)C(=O)O` [Kasugamycin hydrochloride], `C[C@@H]1[C@H](O)[C@@H](C)/C=C/C=C/CC/C=C/C=C/C=C/C=C/[C@H](O[C@H]2O[C@@H](C)[C@H](O)[C@@H](N)[C@H]2O)C[C@@H]2O[C@](O)(C[C@@H](O)[C@H](O)CC[C@@H](O)C[C@@H](O)C[C@@H](O)CC(=O)O[C@H]1C)C[C@H](O)[C@H]2C(=O)O` [Nystatin (Fungicidin)] is lower in mean cell size: 12.1 ± 0.21 for the first, 9.704 ± 0.046 for the second.

`CCN(C)C(=O)Oc1cccc([C@H](C)N(C)C)c1` [Rivastigmine Tartrate] and `CN(C)C(=O)Oc1ccc[n+](C)c1` [Pyridostigmine Bromide] are within error of each other in mean cell size: 12.38 ± 0.056 for the first, 12.54 ± 0.1 for the second.

`C=CC[C@]1(O)CC[C@H]2[C@@H]3CCC4=CC(=O)CCC4=C3C=C[C@@]21C` [Altrenogest] and `COc1ccc2c(c1)[C@]13CCCC[C@@H]1[C@H](C2)N(C)CC3` [Dextromethorphan hydrobromide hydrate] are within error of each other in mean cell size: 12.58 ± 0.1 for the first, 12.5 ± 0.24 for the second.

`COc1ccc2[nH]cc(CCN)c2c1` [5-Methoxytryptamine] and `COc1ccc2c3c([nH]c2c1)C(C)=NCC3` [Harmaline] are within error of each other in mean cell size: 12.18 ± 0.062 for the first, 12.4 ± 0.34 for the second.

First: [O-][n+]1ccccc1[S-].[O-][n+]1ccccc1[S-].[Zn+2] [Zinc Pyrithione]
Second: CN1[C@@H]2CC[C@H]1C[C@@H](OC(=O)[C@H](CO)c1ccccc1)C2 [Hyoscyamine]
The mean cell size of the first is higher: 15.2 ± 0.23 for the first, 12.27 ± 0.064 for the second.

`COc1cc2c(cc1OC)C1CC(=O)C(CC(C)C)CN1CC2` (stereo not given) [Tetrabenazine (Xenazine)] and `C=C(C)[C@H]1Cc2c(ccc3c2O[C@@H]2COc4cc(OC)c(OC)cc4[C@@H]2C3=O)O1` [Rotenone (Barbasco)] are within error of each other in mean cell size: 12.62 ± 0.049 for the first, 12.67 ± 0.1 for the second.

`C[C@@H]1CC[C@H]2[C@@H](C)C(=O)O[C@@H]3O[C@@]4(C)CC[C@@H]1[C@]32OO4` [Artemisinin] and `CCN1C[C@]2(OC(=O)c3ccccc3NC(C)=O)CC[C@H](OC)[C@@]34[C@@H]2C[C@@H]([C@@H]13)[C@@]1(O)C[C@H](OC)[C@H]2C[C@@H]4[C@]1(O)[C@H]2OC` [Lappaconitine] are within error of each other in mean cell size: 12.3 ± 0.3 for the first, 12.4 ± 0.3 for the second.

`CCOC(=O)Nc1ccc(NCc2ccc(F)cc2)cc1N` [Retigabine 2HCl] and `CN1c2ccccc2C(NCCCCCCC(=O)O)c2ccc(Cl)cc2S1(=O)=O` (stereo not given) [Tianeptine sodium] are within error of each other in mean cell size: 12.5 ± 0.25 for the first, 12.6 ± 0.24 for the second.

`CC(C)(O)C(Cl)(Cl)Cl` [Chlorobutanol] and `C[N+]1(C)[C@@H]2C[C@@H](OC(=O)[C@H](CO)c3ccccc3)C[C@H]1[C@@H]1O[C@@H]12` [Methscopolamine] are the same in mean cell size: 12.5 ± 0.16 for the first, 12.49 ± 0.031 for the second.

`Cn1cc(C2=C(c3cn(C4CCN(Cc5ccccn5)CC4)c4ccccc34)C(=O)NC2=O)c2ccccc21` and `COc1ccc(C(CN(C)C)C2(O)CCCCC2)cc1` (stereo not given) [Venlafaxine HCl] are within error of each other in mean cell size: 12.41 ± 0.12 for the first, 12.3 ± 0.27 for the second.
